Experimental findings from paper PMC5700166 are described below.

For the assay, the target named is T1, GST-Ap-NF-kB RHD (Exaiptasia pallida (Aiptasia), UniProt A0A913YAJ5 2-422).
T1 sequence: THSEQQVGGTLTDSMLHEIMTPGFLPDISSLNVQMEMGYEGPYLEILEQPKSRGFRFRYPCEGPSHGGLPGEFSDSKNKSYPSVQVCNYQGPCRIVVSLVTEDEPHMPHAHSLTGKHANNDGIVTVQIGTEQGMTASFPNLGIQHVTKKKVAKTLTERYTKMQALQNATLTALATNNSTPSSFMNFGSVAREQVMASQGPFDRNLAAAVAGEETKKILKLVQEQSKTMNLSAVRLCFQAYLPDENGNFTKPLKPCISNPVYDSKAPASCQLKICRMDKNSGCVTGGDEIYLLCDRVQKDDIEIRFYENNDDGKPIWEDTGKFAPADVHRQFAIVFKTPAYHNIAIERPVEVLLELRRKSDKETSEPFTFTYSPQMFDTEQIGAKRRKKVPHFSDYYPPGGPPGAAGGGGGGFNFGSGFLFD
The experiment in a line: protein-binding microarray (PBM); PBM: ~300 nM protein, 6 mM HEPES pH 7.8, 80 mM KCl, 0.5 mM EDTA, 0.5 mM EGTA, 6% glycerol, 35 ng/ul poly-dIdC, 1% milk, 1 h, room temperature; Ap Aiptasia and Nv Nematostella (sea anemones) / Co Capsaspora / Aq Amphimedon (sponge) / Dm Drosophila / Hu human; RHD is the Rel homology domain; high values mean tight binding. Conditions: dsDNA, one strand shown.
With “CCGATTAACATCAAGGAATTACCTGATGTTAATCGGGTCTTGATTCGCTTGACGCTGCTG”, the binding signal was determined as 1.08 z-score.

With “CCGATTAACATCAGGGTTTTCCATGATGTTAATCGGGTCTTGATTCGCTTGACGCTGCTG”, the binding signal was 2.55 z-score.

Regarding “CCGATTAACATCAGGGCAAACCCTGATGTTAATCGGGTCTTGATTCGCTTGACGCTGCTG”, the binding signal amounted to 1.34 z-score.

“CCGATTAACATCAGGAGATACCCTGATGTTAATCGGGTCTTGATTCGCTTGACGCTGCTG”: the binding signal came out at 3.04 z-score.

In the case of “CCGATTAACATCAAAATTCCACCTGATGTTAATCGGGTCTTGATTCGCTTGACGCTGCTG”, the binding signal was 1.5 z-score.

The sequence “CCGATTAACATCAGGAAAAACCCTGATGTTAATCGGGTCTTGATTCGCTTGACGCTGCTG” returned a binding signal of 4.35 z-score.

In the case of “CCGATTAACATCAGGCAAGTCCCTGATGTTAATCGGGTCTTGATTCGCTTGACGCTGCTG”, the binding signal worked out at 3.63 z-score.

On to “CCGATTAACATCAGGGAAGCACCTGATGTTAATCGGGTCTTGATTCGCTTGACGCTGCTG”, for which the binding signal turned out to be 4.67 z-score.

Regarding “CCGATTAACATCAGGACTTTACCTGATGTTAATCGGGTCTTGATTCGCTTGACGCTGCTG”, the binding signal was 1.18 z-score.

Sequence “CCGATTAACATCAGGATATACCCTGATGTTAATCGGGTCTTGATTCGCTTGACGCTGCTG” showed a binding signal of 2.02 z-score.

For “CCGATTAACATCAGGAAGACCCCTGATGTTAATCGGGTCTTGATTCGCTTGACGCTGCTG”, the binding signal turned out to be 3.9 z-score.

For the sequence “CCGATTAACATCAAGGGCTTCCCTGATGTTAATCGGGTCTTGATTCGCTTGACGCTGCTG”, the binding signal is 1.53 z-score.

As for “CCGATTAACATCAGGTACTTCCATGATGTTAATCGGGTCTTGATTCGCTTGACGCTGCTG”, the binding signal came to 2.51 z-score.

On to “CCGATTAACATCAACAAAGTCCCTGATGTTAATCGGGTCTTGATTCGCTTGACGCTGCTG”, for which the binding signal was 4.89 z-score.
